Data: PubChem BioAssay (Tox21)
Values without a mark were called inactive. The source made the active and inactive calls. Calls follow the shape of the dose curve; as a rule, active = well fitted curve in the direction sought with a large enough effect in the repeat runs; inconclusive = weak or mixed curves; inactive = flat fitted curve, though single readings scatter.

Test: qHTS assay to test for compound auto fluorescence at 590 nm (red) in HEK293 cell free culture (AID 720683)
Settings: cell-free medium autofluorescence, Ex540/Em590 red; series mostly up to 91.3 µM; fluorescence, % of fluorescent control: at the top concentration
Excerpt: U.S. Tox21 Program National Center for Advancing Translational Sciences [NCATS] NIH Chemical Genomics Center [NCGC] U.S. Environmental Protection Agency [EPA] National Institutes of Environmental Health Sciences [NIEHS] National Toxicology Program [NTP] U.S. Food and Drug Administration [FDA] Tox21 Assay Overview: Compound auto fluorescence often interferes with screening of the compound library against various biological targets and signaling pathways. Some of these compounds may have fluorophoric properties. Such properties may interfere with the assay outputs resulting in false positives and/or negatives. To decrease such complications and ensure the compound activities are relevant in terms of biological response, the Tox21 10K compound library was screened for auto fluorescence. From the fluorophores used as reporter signals in our screening assays, the auto fluorescence equivalencies of compounds against three fluorophores have been evaluated: Triamterene, Fluorescein and Rose Bengal sodium for blue, green and red fluorescence, respectively. The fluorescence intensities were measured using Excitation/Emission wavelengths at 405/460nm, 485/535nm and 540/590nm for blue, green and red labels, respectively. This assay includes the red fluorescence data.
Tox21 Assay Protocol Summary: 5 uL of culture medium (DMEM containing 10% FBS) per well was dispensed into black wall/clear bottom 1536-well plates using a Multidrop Combi Dispenser (ThermoFisher Scientific, Waltham, MA). After 23 nL compound or DMSO vehicle was transferred into assay plate by a pintool work station (Kalypsys, San Diego, CA), fluorescence intensities in the assay plates were measured by an Envision (PerkinElmer, Shelton, CT) plate reader using three labels for measuring blue, green and red fluorescence at […] 460, 535 and 590nm respectively.
% is scaled to controls: 0 for no effect and ±100 for the full control effect.

Row | Structure (SMILES) | fluorescence, % of fluorescent control | outcome
1 | [K+] | -0.142% | 
2 | C[N+]1(C)CCCC(OC(=O)C(O)(c2ccccc2)c2ccccc2)C1 (stereo not given) | 0.023% [at 18.6 µM] | 
3 | C=COCC1CCC(COC=C)CC1 (stereo not given) | -0.113% | 
4 | CC1=CCC(O)(C(C)C)CC1 (stereo not given) | -0.142% | 
5 | N[C@@H](CCC(=O)O)C(=O)O |  | inactive
6 | COc1ccc2cc1Oc1cc3c(cc1OC)CC[N+](C)(C)[C@H]3Cc1ccc(cc1)Oc1c(OC)c(OC)cc3c1[C@@H](C2)[N+](C)(C)CC3 | -0.222% [at 46 µM] | 
7 | CCOC(=O)c1cnc2c(cnn2CC)c1NN=C(C)C | 0.206% [at 46 µM] | 
8 | CCOC(=O)OC(C)OC1=C(C(=O)Nc2ccccn2)N(C)S(=O)(=O)c2ccccc21 (stereo not given) | 0.0005% [at 46 µM] | 
9 | CC1(C)[C@@H]2CC[C@@]1(C)[C@H](O)C2 | 0.0278% | 
10 | CCCCOCCOC(=O)COc1cc(Cl)c(Cl)cc1Cl | 0.166% | 
11 | Cc1cc(C)c(N=Nc2c(O)c(S(=O)(=O)O)cc3cc(S(=O)(=O)O)ccc23)cc1C | 0.0378% [at 9.17 µM] | 
12 | O=C(O)Cc1csc(-c2ccc(Cl)cc2)n1 | 0.182% [at 46 µM] | 
13 | CC(C)C[C@@H](N)C(=O)O | 0.453% [at 46 µM] | 
14 | C[N+]1(CC2COC(c3ccccc3)(c3ccccc3)O2)CCCCC1 (stereo not given) | -0.626% [at 46 µM] | 
15 | CCCCCCCCCCCCCCC(=O)O | 0.251% | 
16 | CC(=O)c1cnccn1 | -0.105% [at 95.7 µM] | 
17 | CC(C)(N)C#N | 0.121% [at 95.7 µM] | 
18 | Cc1ccc(-c2ncc(Cl)cc2-c2ccc(S(C)(=O)=O)cc2)cn1 | 0.156% [at 46 µM] | 
19 | CCCO[Si](OCCC)(OCCC)OCCC | 0.199% | 
20 | CCN[C@H]1C[C@H](C)S(=O)(=O)c2sc(S(N)(=O)=O)cc21 | 0.0916% [at 46 µM] | 

Row | Structure (SMILES) | fluorescence, % of fluorescent control | outcome
21 | Nc1ccn([C@@H]2O[C@H](CO)[C@@H](O)C2(F)F)c(=O)n1 | 0.351% [at 46 µM] | 
22 | [O-][n+]1cccc(CO)c1 | 0.266% [at 46 µM] | 
23 | CN1CCC(=C2c3ccccc3CCc3cccnc32)CC1 | 0.0053% [at 46 µM] | 
24 | C=C(C)C(=O)OCCOCCOCCOCCOC(=O)C(=C)C | -0.353% | 
25 | CC[C@H]1OC(=O)[C@H](C)[C@@H](O[C@H]2C[C@@](C)(OC)[C@@H](O)[C@H](C)O2)[C@H](C)[C@@H](O[C@@H]2O[C@H](C)C[C@H](N(C)C)[C@H]2O)[C@](C)(OC)C[C@@H](C)C(=O)[C@H](C)[C@@H](O)[C@]1(C)O |  | inactive
26 | CC(=O)NC(=O)c1ccccc1O | 0.208% [at 46 µM] | 
27 | CCOC(=O)COC(=O)c1ccccc1C(=O)OCC | 0.476% | 
28 | CN1CCN(c2cc3c(nn2)Oc2ccccc2N3C)CC1 | -0.364% [at 46 µM] | 
29 | O=C(CO)[C@@H](O)[C@H](O)[C@@H](O)CO | 0.0647% [at 46 µM] | 
30 | CCC(C)(CCCC(C)C)OC(C)=O (stereo not given) | -0.315% | 
31 | COc1cc(C)nc(-n2nc(C)cc2OC)n1 | 0.134% [at 18.6 µM] | 
32 | C[C@@H]1CCC[C@H](C)N1 | -0.545% [at 18.6 µM] | 
33 | COC(=O)Nc1ccc(Cl)c(Cl)c1 | -0.0524% | 
34 | NCCCC[C@H](N[C@@H](CCc1ccccc1)C(=O)O)C(=O)N1CCC[C@H]1C(=O)O | 0.14% [at 18.6 µM] | 
35 | N[C@H](C(=O)O)[C@@H](O)c1ccc(O)c(O)c1 | -0.0111% [at 46 µM] | 
36 | CC(C)NNC(=O)c1ccncc1 | -0.702% [at 46 µM] | 
37 | CCCCc1nc(Cl)c(CO)n1Cc1ccc(-c2ccccc2-c2nn[nH]n2)cc1 | -0.0495% [at 46 µM] | 
38 | CC(C)CC(C)(N)C#N (stereo not given) | -0.292% [at 95.7 µM] | 
39 | C[C@H]1C[C@H]2[C@@H]3CCC4=CC(=O)C=C[C@]4(C)[C@H]3C(=O)C[C@]2(C)[C@@]1(O)C(=O)CO | 0.177% [at 46 µM] | 
40 | Cc1ccc(C(=O)Nc2ccc(S(=O)(=O)O)c3cc(S(=O)(=O)O)cc(S(=O)(=O)O)c23)cc1NC(=O)c1cccc(NC(=O)Nc2cccc(C(=O)Nc3cc(C(=O)Nc4ccc(S(=O)(=O)O)c5cc(S(=O)(=O)O)cc(S(=O)(=O)O)c45)ccc3C)c2)c1 | -0.47% [at 46 µM] | 
